Shown are actives, neighbours in structure and some others; about 6.8% of the full set was active somewhere.
T cruzi growth-1: blocks T. cruzi growth in NIH3T3 culture; inhibition, % at 8.34 µM; 77,000 tested, 5.9% active; T. cruzi beta-gal in NIH3T3, GalScreen luminescence, 90 h; AID 624255;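 active means mean inhibition above about 93%, with at least 55% of replicates each passing it, limit read from the data, passing the limit was not always enough; inconclusive means only one of those two conditions holds; inactive means neither condition holds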
Pf Dd2 growth: inhibitors of Plasmodium falciparum Dd2 growth. P. falciparum Dd2 growth, SYBR Green, 72 h; hits give low values. activity change, % at 10 µM. 94,000 tested, 2.3% active. AID 1159554; in the data active means activity change below about -80%; inconclusive means no clear call, values can overlap the other calls
C diff growth: inhibitors of Clostridium difficile growth; Clostridium difficile clinical isolate growth, OD600, 24 h; hits give low values; growth activity, negative = inhibition, % at 16 µg/mL (by protocol); 86,000 tested, 0.25% active;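 active means mean growth activity at or below -80% and every replicate also at or below -80%; inconclusive means mean at or below -80% but some replicate above -80%; inactive means mean growth activity above -80%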
T cruzi growth-2: Trypanosoma cruzi proliferation inhibition. T. cruzi beta-gal in NIH3T3, GalScreen luminescence, 90 h. AID 651739. shares compounds with T cruzi growth-1. 5,600 tested, 72% active. inhibition, % at 8.35 µM;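 active means mean replicate inhibition above about 95% and at least 55% of replicates individually reaching it, limit read from the data; inconclusive means only one of the two criteria is met; inactive means neither criterion is met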
T cruzi growth-3: blocks T. cruzi growth in NIH3T3 host cells; inhibition, % at 2.09 µM; 5,600 tested, 21% active; T. cruzi beta-gal in NIH3T3, GalScreen luminescence, 90 h; shares compounds with T cruzi growth-1;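 active means mean inhibition above about 95%, with at least 55% of replicates also reaching it, limit read from the data; inconclusive means meets just one of the two conditions; inactive means meets neither condition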
3T3 cytotox: cytotoxicity in mouse NIH/3T3 fibroblasts. 5,600 tested, 14% active. cytotoxicity (signal decrease), % at 8.35 µM. NIH/3T3 viability, CellTiter-Glo ATP luminescence, 90 h. AID 651742. shares compounds with T cruzi growth-1;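 active means mean signal decrease across replicates above about 35% based on untreated-well scatter, with enough replicates individually passing, limit read from the data; inconclusive means no rule stated though some were filed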
3T3 cytotox 2: cytotoxicity in mouse NIH/3T3 fibroblasts; AID 651744; inhibition, % at 24.9 µM; NIH/3T3 viability, CellTiter-Glo ATP luminescence, 90 h; 5,600 tested, 56% active; shares compounds with T cruzi growth-1;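 active means mean loss of cell viability signal at or above a set limit, and enough replicates individually reaching it; inconclusive means meets only the mean limit or only the replicate share; inactive means meets neither condition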
Large screens that a line does not name were inactive (follow-up assays come after a bar, where shown).

COc1ccc(S(=O)(=O)N2C[C@H](O)COC[C@@H]3O[C@@H](CC(=O)NCc4ccc(Cl)c(Cl)c4)CC[C@H]32)cc1	T cruzi growth-1 109 | T cruzi growth-2 101 | T cruzi growth-3 inactive | 3T3 cytotox inactive | 3T3 cytotox 2 62
C[C@@H]1CCCCO[C@H](CN(C)C(=O)CCCN(C)C)[C@@H](C)CN([C@H](C)CO)C(=O)c2cc(NC(=O)C3CCCCC3)ccc2O1	none
C[C@H](CO)N1C[C@H](C)[C@@H](CN(C)CC2CCCCC2)Oc2ccc(NS(=O)(=O)c3cn(C)cn3)cc2C1=O	none
CC(=O)N(C)C[C@@H]1Oc2cc(C#CCC3CCCC3)ccc2S(=O)(=O)N([C@@H](C)CO)C[C@H]1C	none
C[C@H](CO)N1C[C@H](C)[C@@H](CN(C)Cc2ccc(C(F)(F)F)cc2)OCCCC[C@H](C)Oc2ccc(NS(=O)(=O)c3cccs3)cc2C1=O	T cruzi growth-1 inconclusive | T cruzi growth-2 99 | T cruzi growth-3 105 | 3T3 cytotox 44 | 3T3 cytotox 2 106
C[C@H](CO)N1C[C@H](C)[C@@H](CN(C)Cc2ccc(-c3ccccc3)cc2)Oc2ccc(NS(=O)(=O)c3ccc(Cl)cc3)cc2C1=O	none
O=C(C[C@@H]1C[C@@H]2c3cc(NC(=O)c4cccnc4)ccc3O[C@@H]2[C@@H](CO)O1)NC1CCCC1	none (no result: T cruzi growth-1)
COc1ccc(S(=O)(=O)N(C)C[C@@H]2OCCCC[C@@H](C)Oc3ccc(NC(=O)Nc4cccc5ccccc45)cc3C(=O)N([C@H](C)CO)C[C@H]2C)cc1	none
Cc1ccc(S(=O)(=O)N(C)C[C@@H]2Oc3cc(C#CC4CCCC4)ccc3S(=O)(=O)N([C@@H](C)CO)C[C@@H]2C)cc1	T cruzi growth-1 125.3 | T cruzi growth-2 inactive | T cruzi growth-3 111.7 | 3T3 cytotox inactive | 3T3 cytotox 2 40.2
Cc1noc(C)c1S(=O)(=O)N(C)C[C@H]1OCCCC[C@H](C)Oc2ccc(NC(=O)Nc3ccccc3)cc2C(=O)N([C@@H](C)CO)C[C@@H]1C	Pf Dd2 growth inconclusive (no result: T cruzi growth-1)
Cc1noc(C)c1NC(=O)N(C)C[C@@H]1Oc2c(NC(=O)CCCCCC(=O)Nc3ccccc3N)cccc2C(=O)N([C@@H](C)CO)C[C@@H]1C	none (no result: T cruzi growth-1)
CCNC(=O)[C@@H]1[C@@H](CO)[C@@H]2Cn3c(ccc(C4=CCCCC4)c3=O)[C@@H]2N1Cc1ccc2c(c1)OCO2	none (no result: T cruzi growth-1)
CC(C)CC#Cc1ccc2c(c1)O[C@@H](CN(C)Cc1ccccc1F)[C@H](C)CN([C@H](C)CO)S2(=O)=O	T cruzi growth-1 inconclusive (no result: C diff growth) | T cruzi growth-2 inactive | T cruzi growth-3 105 | 3T3 cytotox 101 | 3T3 cytotox 2 104
O=C(NCC[C@H]1CC[C@@H](NS(=O)(=O)c2ccccc2)[C@H](CO)O1)c1ccccc1F	none
C/C=C/c1ccc([C@@H]2[C@@H](CO)N[C@@H]2CN(CC)C(=O)c2ccccn2)cc1	T cruzi growth-1 100 | T cruzi growth-2 inactive | T cruzi growth-3 inactive | 3T3 cytotox inactive | 3T3 cytotox 2 inactive
CC(C)NC(=O)N(C)C[C@H]1OCCCC[C@H](C)Oc2ccc(NC(=O)c3ccncc3)cc2C(=O)N([C@@H](C)CO)C[C@H]1C	none
CN1C(=O)c2cc(NC(=O)c3cnccn3)ccc2OC[C@@H]2O[C@H](CC(=O)N[C@H]3CCN(Cc4ccccc4)C3)CC[C@@H]21	T cruzi growth-1 109.5 | T cruzi growth-2 95.2 | T cruzi growth-3 inconclusive | 3T3 cytotox inactive | 3T3 cytotox 2 inactive
C/C=C/c1ccccc1[C@@H]1[C@@H](CO)N(c2ncc(CC)s2)[C@H]1C#N	none (no result: T cruzi growth-1)
C[C@@H]1CN([C@@H](C)CO)C(=O)c2cc(C#Cc3ccccn3)cnc2O[C@@H]1CN(C)Cc1cncnc1	T cruzi growth-1 inconclusive | T cruzi growth-2 104.2 | T cruzi growth-3 inactive | 3T3 cytotox inactive | 3T3 cytotox 2 inactive
COc1ccc(NC(=O)Nc2ccc3c(c2)C(=O)N([C@H](C)CO)C[C@H](C)[C@@H](CN(C)S(=O)(=O)c2ccc(C)cc2)OCCCC[C@H](C)O3)cc1	none (no result: C diff growth)
COCC(=O)Nc1ccc2c(c1)C(=O)N(C)[C@H]1CC[C@H](CC(=O)NCc3ccccc3Cl)O[C@@H]1CO2	none
C[C@H](CO)N1C[C@H](C)[C@@H](CN(C)C(=O)CCC(F)(F)F)OCCCC[C@H](C)Oc2ccc(NC(=O)NC3CCCCC3)cc2C1=O	none
Cc1ccc(-c2cnc3c(c2)C(=O)N([C@H](C)CO)C[C@H](C)[C@H](CN(C)Cc2ccccc2F)O3)cc1	none
O=C(Cc1ccncc1)Nc1ccc2c(c1)[C@@H]1C[C@H](CC(=O)N3CCOCC3)O[C@@H](CO)[C@@H]1O2	none
Cc1ccc(S(=O)(=O)Nc2ccc3c(c2)C(=O)N([C@@H](C)CO)C[C@@H](C)[C@@H](CN(C)Cc2ccc4c(c2)OCO4)OCCCC[C@H](C)O3)cc1	T cruzi growth-1 inconclusive | T cruzi growth-2 inactive | T cruzi growth-3 inconclusive | 3T3 cytotox 61 | 3T3 cytotox 2 104
CO[C@@H](CN(C)S(=O)(=O)c1cccc(Cl)c1)[C@@H](C)CN([C@H](C)CO)S(=O)(=O)c1cccc(Cl)c1	none (no result: C diff growth)
COc1ccc(CN(C)C[C@@H]2Oc3c(NC(=O)c4ccncc4)cccc3C(=O)N([C@@H](C)CO)C[C@H]2C)cc1	T cruzi growth-1 105 | T cruzi growth-2 inactive | T cruzi growth-3 inactive | 3T3 cytotox inactive | 3T3 cytotox 2 26
C[C@H](CO)N1C[C@H](C)[C@H](CN(C)C(=O)c2ccccc2)Oc2cc(C#CC3CC3)ccc2S1(=O)=O	none
O=C(C[C@H]1CC[C@@H]2[C@H](COC[C@@H](O)CN2Cc2cccc(C(F)(F)F)c2)O1)NCc1ccccc1	none
CC(C)CC#Cc1ccc2c(c1)O[C@@H](CN(C)C(=O)c1ccccc1)[C@H](C)CN([C@@H](C)CO)S2(=O)=O	T cruzi growth-1 116 | T cruzi growth-2 110 | T cruzi growth-3 inactive | 3T3 cytotox 39 | 3T3 cytotox 2 108
C[C@@H]1CCCCO[C@H](CN(C)Cc2ccc3c(c2)OCO3)[C@@H](C)CN([C@H](C)CO)C(=O)c2cc(NC(=O)Nc3cccc4ccccc34)ccc2O1	none (no result: C diff growth)
COc1ccc(S(=O)(=O)N2C[C@@H](O)COC[C@H]3O[C@H](CC(=O)NCCCN4CCOCC4)CC[C@@H]32)cc1	none (no result: C diff growth)
O=C1CSC(c2ccccc2)N1c1cccc(Cl)c1 (stereo not drawn)	none (no result: T cruzi growth-1, Pf Dd2 growth)
Cc1ccc(-c2ccc3c(c2)O[C@@H](CN(C)C(=O)C2CCC2)[C@@H](C)CN([C@@H](C)CO)S3(=O)=O)cc1	none
COc1ccc2c3c(n(C)c2c1)[C@H](CO)N(Cc1ccccc1OC)CC31CCN(CC2CC2)CC1	none (no result: T cruzi growth-1)
C[C@@H](NC(=O)C[C@H]1CC[C@@H]2[C@H](COC[C@@H](O)CN2C(=O)Nc2cccc(F)c2)O1)c1ccccc1	none

Bioassay records: PubChem, Broad Institute
